# Measured values published in PubChem BioAssay AID602143 (Vanderbilt Specialized Chemistry Center, 2011).
# Unmarked numbers belong to inactive results. Rule as the data show it: active = remaining activity below about 50%; inactive = the rest.
# Molecular target: Phospholipase D2 (Homo sapiens) (UniProt O14939)
# Assay: PLD2 inhibitors in cells, cell-based, HEK293, single concentration (AID 602143);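 also: tested at 200 nM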
# Settings: HEK293 cellular PLD2 activity, percent of control; hits give low values
# Sequence of Phospholipase D2 (Homo sapiens) (O14939 whole entry, looked up): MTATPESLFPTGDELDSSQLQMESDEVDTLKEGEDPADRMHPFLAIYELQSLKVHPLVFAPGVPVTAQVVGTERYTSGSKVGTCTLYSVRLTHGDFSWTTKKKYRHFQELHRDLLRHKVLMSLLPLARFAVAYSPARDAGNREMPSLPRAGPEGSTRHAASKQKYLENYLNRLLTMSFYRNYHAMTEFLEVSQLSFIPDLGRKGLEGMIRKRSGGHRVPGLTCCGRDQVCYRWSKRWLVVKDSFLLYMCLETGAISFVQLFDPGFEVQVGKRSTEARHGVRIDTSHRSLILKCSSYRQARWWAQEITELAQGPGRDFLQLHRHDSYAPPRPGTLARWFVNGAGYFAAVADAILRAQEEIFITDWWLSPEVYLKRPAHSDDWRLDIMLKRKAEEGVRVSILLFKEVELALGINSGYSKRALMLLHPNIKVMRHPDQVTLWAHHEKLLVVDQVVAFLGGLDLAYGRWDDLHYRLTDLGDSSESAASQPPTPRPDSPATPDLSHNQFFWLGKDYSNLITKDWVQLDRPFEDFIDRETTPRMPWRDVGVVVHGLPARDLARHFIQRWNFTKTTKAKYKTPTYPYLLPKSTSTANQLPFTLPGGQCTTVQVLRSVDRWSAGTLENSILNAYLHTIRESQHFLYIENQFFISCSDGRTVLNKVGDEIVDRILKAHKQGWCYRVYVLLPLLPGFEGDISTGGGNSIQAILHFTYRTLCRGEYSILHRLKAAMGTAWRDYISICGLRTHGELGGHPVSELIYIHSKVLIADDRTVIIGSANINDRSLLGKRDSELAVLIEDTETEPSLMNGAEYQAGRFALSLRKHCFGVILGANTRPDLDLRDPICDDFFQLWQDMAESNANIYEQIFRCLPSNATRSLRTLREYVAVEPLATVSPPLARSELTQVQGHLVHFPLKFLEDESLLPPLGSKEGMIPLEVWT
# Sequence of Phospholipase D2 (Homo sapiens) (O14939 whole entry, looked up): as above
row,SMILES,remaining activity
1,O=C(C1C[C@@H]1c1ccccc1)N1CCC2(CC1)C(=O)NCN2c1ccccc1 (stereo partly drawn),84%
2,O=C(NCCN1CCC2(C=Cc3ccccc32)CC1)c1ccc2ccccc2c1,119%
3,O=C(NCCN1CCC(c2nc3ccccc3[nH]2)CC1)c1ccc2ccccc2c1,95.1%
